Experimental data published in PubChem BioAssay (Tox21).
Several values for one entry are separate records, joined by “and”; a condition that tells them apart may be missing. Equal entries are not always repeated. Inconclusive results are not listed. Some structures have more than one record in an assay (separate samples or runs), and their calls can disagree. Activity calls are given as the source filed them. Unless noted, the call rests on the fitted dose curve; in most records, active means well fitted curve in the direction sought with a large enough effect in the repeat runs; inconclusive means weak or mixed curves; inactive means no such curve, though single readings can be large; an effect the other way counts as inactive or inconclusive.

Columns and labels:
[1] = biological target: Progesterone receptor (Homo sapiens) (UniProt P06401); experiment: qHTS assay to identify small molecule agonists of the progesterone receptor (PR) signaling pathway (AID 1346784; calls by dose curve; further: nearly all actives have a fitted effect of over 30% in size)
Outline: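 HEK 293T PR-UAS-bla reporter cells, 2% charcoal-stripped FBS; 6 hr settle at 37C/5% CO2, compound (DMSO) 16 hr, LiveBLAzer B/G FRET substrate 2 hr RT, fluorescence intensity read.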

[2] = biological target: Progesterone receptor (Homo sapiens) (UniProt P06401); experiment: qHTS assay to identify small molecule antagonists of the progesterone receptor (PR) signaling pathway (AID 1346795; active means well fitted inhibition curve with a large enough effect in the signal ratio in the repeat runs, not every such curve was filed as active; the % refers to the signal ratio; further: potency means the concentration at half of the fitted maximal effect)
Outline: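 Beta-lactamase reporter, HEK293T PR-UAS-bla line; 2% charcoal-stripped FBS; 6 hr pre-incubation, 37C/5% CO2. Compound + R5020 1 nM final, 16 hr. LiveBLAzer B/G FRET substrate, 2 hr RT; fluorescence intensity read.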

[3] = qHTS assay to identify small molecule antagonists of the progesterone receptor (PR) signaling pathway - cell viability counter screen (AID 1346798); further: series mostly up to about 92 µM; nearly all actives have a fitted effect of over 50% in size
Outline: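 Luminescence readout (CellTiter-Glo, 30 min, RT) of viability in PR-UAS-bla HEK293T cells exposed to compound and R5020 agonist for 16 hr at 37C, 5% CO2; run in the same wells as the beta-lactamase reporter read.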

[4] = qHTS assay to identify small molecule agonists of the progesterone receptor (PR) signaling pathway - cell viability counter screen (AID 1346799; calls by dose curve; further: nearly all actives have a fitted effect of over 45% in size)
Outline: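 HEK293T PR-UAS-bla, 3,000 cells/well, 2% charcoal-stripped FBS; 6 h settle, compound 16 h at 37C/5% CO2; LiveBLAzer 2 h RT, then CellTiter-Glo 30 min RT, luminescence read.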

[5] = qHTS assay to identify small molecule antagonists of the TGF-beta/Smad signaling pathway - cell viability counter screen (AID 1346824); further: nearly all actives have a fitted effect of over 50% in size
Outline: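 SBE-bla HEK 293T cells were plated overnight at 37 C, then given compounds in DMSO plus TGF-beta1 (added as 0.25 ng/mL solution) for 5 hr. After the bla read, CellTiter-Glo was added to the same wells and luminescence read after 30 min at room temperature.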

[6] = qHTS assay to identify small molecule agonists of the TGF-beta/Smad signaling pathway - cell viability counter screen (AID 1346829); further: top concentration of the series differs between compounds; nearly all actives have a fitted effect of over 45% in size
Outline: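 After overnight seating at 37 C and 5% CO2, reporter cells got compounds for 5 hr and FRET substrate for 2 hr; cell viability then came from CellTiter-Glo luminescence.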

[7] = qHTS assay to identify small molecule agonists of the TGF-beta/Smad signaling pathway (AID 1346859; active means well fitted activation curve with a large enough effect in the signal ratio in the repeat runs, not every such curve was filed as active; the % refers to the signal ratio; further: series mostly up to about 77 µM)
Outline: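 Read-out: fluorescence at 460 and 530 nm (405 nm excitation) after a 2 hr room-temperature incubation with beta-lactamase FRET substrate. SBE-bla HEK 293T cells had been treated with test compounds for 5 hr at 37 C.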

[8] = biological target: Thyrotropin-releasing hormone receptor (Homo sapiens) (UniProt P34981); experiment: qHTS assay to identify small molecule antagonists of the thyrotropin-releasing hormone receptor (TRHR) signaling pathway (AID 1346877; active means well fitted inhibition curve with a large enough effect in the repeat runs, not every such curve was filed as active; further: potency means the concentration at half of the fitted maximal effect; on activity, negative = inhibition: series mostly up to about 51 µM)
Outline: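 Calcium signal in dye-loaded TRHR/HEK293 cells; compounds added 5 min before TRH (1 nM final); fluorescence monitored 3 min at 1 s steps.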

[9] = Human pregnane X receptor (PXR) small molecule agonists, qHTS cell viability counter screen (AID 1346977); further: nearly all actives have a fitted effect of over 50% in size
Outline: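 Fluorescence read-out (CellTiter-Fluor) of viability in PXR-Luc HepG2 cells, multiplexed with the luciferase agonist read. Compounds in DMSO added after 5hr plating; 24hr total exposure at 37C, 5% CO2.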

[10] = Caspase-3/7 induction in HepG2 cells by small molecules, qHTS assay (AID 1346978); further: nearly all actives have a fitted effect of over 15% in size
Outline: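 Wild-type HepG2 cells (2,000/well) were settled 5 h at 37 C, 5% CO2, then exposed to compounds in DMSO for 17 h. Caspase-3/7 activity was read by luminescence 30 min after adding Caspase-Glo 3/7 reagent at room temperature.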

[11] = Caspase-3/7 induction in CHO-K1 cells by small molecules, qHTS cell viability counter screen (AID 1346979); further: nearly all actives have a fitted effect of over 35% in size; further: potency means the concentration at half of the fitted maximal effect
Outline: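 CHO-K1 wt, 1,500 cells/well; 5hr pre-incubation 37C/5% CO2; compound pin transfer (DMSO); 16hr exposure; CellTiter-Fluor added, 1hr, fluorescence read.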

[12] = Caspase-3/7 induction in CHO-K1 cells by small molecules, qHTS assay (AID 1346980); further: nearly all actives have a fitted effect of over 15% in size
Outline: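 Wild-type cells were seeded at 1,500 per well and settled 5 hr at 37 C, 5% CO2, then exposed to DMSO-dissolved compounds for 17 hr. Caspase-Glo 3/7 reagent was added, and luminescence was read after 30min at room temperature.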

[13] = Caspase-3/7 induction in HepG2 cells by small molecules, qHTS cell viability counter screen (AID 1346981); further: series mostly up to about 92 µM; nearly all actives have a fitted effect of over 30% in size
Outline: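 After a 5-hr attachment period at 37 C and 5% CO2, wild-type HepG2 cells received compounds in DMSO. Sixteen hours later CellTiter-Fluor was dispensed and the fluorescent signal quantified after a further hour.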

[14] = biological target: Nuclear receptor subfamily 1 group I member 2 (Homo sapiens) (UniProt O75469); experiment: Human pregnane X receptor (PXR) small molecule agonists, qHTS assay (AID 1346982); further: nearly all actives have a fitted effect of over 35% in size; further: potency means the concentration at half of the fitted maximal effect
Outline: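 Tox21 qHTS; PXR-Luc HepG2; compounds pinned from DMSO; 24 hr, 37 C; ONE-Glo luciferase detection, 30 min room temperature.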

[15] = biological target: Nuclear receptor subfamily 1 group I member 2 (Homo sapiens) (UniProt O75469); experiment: CYP3A4 induction through human pregnane X receptor (PXR) by small molecules, qHTS assay (AID 1346984); further: nearly all actives have a fitted effect of over 40% in size
Outline: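 Cells (DPX-2; HepG2 with PXR element plus CYP3A4-promoter luciferase) settled 5hr, then were treated 24hr at 37C. A 3hr, 3uM-final Luciferin-IPA step preceded luminescence measurement with One-Glo.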

[16] = biological target: Nuclear receptor subfamily 1 group I member 2 (Homo sapiens) (UniProt O75469); experiment: Human pregnane X receptor (PXR) activation by small molecules, qHTS assay (AID 1346985); further: nearly all actives have a fitted effect of over 40% in size; further: potency means the concentration at half of the fitted maximal effect
Outline: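 DPX-2 cells (HepG2 co-transfected with a PXR response element and a CYP3A4-promoter luciferase construct) were seeded at 2,000 per well, rested 5 hr at 37C, then exposed to DMSO-dissolved compounds for 24 hr. Activation was read as luciferase luminescence.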

[17] = biological target: Cytochrome P450 2D6 (Homo sapiens) (UniProt P10635); experiment: Cytochrome P450 Family 2 Subfamily D Member 6 (CYP2D6) small molecule antagonists: luciferase reporter qHTS assay (AID 1671196); further: nearly all actives have a fitted effect of over 50% in size; further: potency means the concentration at half of the fitted maximal effect; on activity change, negative = inhibition: series mostly up to about 120 µM
Outline: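 Room-temperature luminescent CYP2D6 activity assay: compound preincubated 10 min with enzyme–substrate mix, NADPH-initiated reaction 1 h, detection reagent 20 min before reading.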

[18] = biological target: Cytochrome P450 2C19 (Homo sapiens) (UniProt P33261); experiment: Cytochrome P450 Family 2 Subfamily C Member 19 (CYP2C19) small molecule antagonists: luciferase reporter qHTS assay (AID 1671197); further: nearly all actives have a fitted effect of over 65% in size; further: potency means the concentration at half of the fitted maximal effect; on activity change, negative = inhibition: series mostly up to about 120 µM
Outline: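 Inhibition of CYP2C19 was scored from loss of luminescence in a P450-Glo proluciferin substrate assay, NADPH-started and run 1 h at 37C, with ketoconazole as positive control.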

[19] = biological target: Thyrotropin-releasing hormone receptor (Homo sapiens) (UniProt P34981); experiment: qHTS assay to identify small molecule agonists of the thyrotropin-releasing hormone receptor (TRHR) signaling pathway (AID 1346891; calls by dose curve;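 further: HEK293 cells expressing TRHR with calcium dye readout; series mostly up to about 58 µM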)
Outline: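 HEK293/TRHR cells, 1500 per well, 18 h 37 °C; Ca dye 2 h 37 °C; pin-tool compound addition (agonist mode); kinetic fluorescence 3 min, 1 s reads; 15 concentrations, triplicate.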

[20] = biological target: Nuclear receptor subfamily 1 group I member 2 (Rattus norvegicus) (UniProt Q9R1A7); experiment: Rat pregnane X receptor (rPXR) activation by small molecules, qHTS assay (AID 1346983); conditions: rPXR luciferase reporter cells, One-Glo luminescence, 24 h; stronger effect = higher value; further: nearly all actives have a fitted effect of over 20% in size
Outline: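 Cell-based rPXR luciferase reporter assay, 2,000 cells per well, rested 5hr at 37 C before compound addition in DMSO, then 24 hr at 37 C. One-Glo reagent was added and luminescence read after 30 min at room temperature.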
On the % scale 0 is the no-effect control and ±100 the full control effect.

Sequence of Nuclear receptor subfamily 1 group I member 2 (Homo sapiens) (O75469 whole entry, looked up): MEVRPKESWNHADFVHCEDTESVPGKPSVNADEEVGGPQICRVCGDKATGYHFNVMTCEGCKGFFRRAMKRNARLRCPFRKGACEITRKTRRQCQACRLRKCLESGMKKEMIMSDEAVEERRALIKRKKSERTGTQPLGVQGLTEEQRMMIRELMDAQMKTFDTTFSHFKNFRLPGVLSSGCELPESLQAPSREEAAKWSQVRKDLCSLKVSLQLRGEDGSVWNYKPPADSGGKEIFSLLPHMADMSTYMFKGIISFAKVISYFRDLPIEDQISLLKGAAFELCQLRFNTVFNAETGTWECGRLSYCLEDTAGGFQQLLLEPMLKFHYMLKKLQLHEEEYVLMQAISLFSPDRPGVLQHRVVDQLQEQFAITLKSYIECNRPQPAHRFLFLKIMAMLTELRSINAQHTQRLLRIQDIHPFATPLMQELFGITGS
Sequence of Progesterone receptor (Homo sapiens) (P06401 whole entry, looked up): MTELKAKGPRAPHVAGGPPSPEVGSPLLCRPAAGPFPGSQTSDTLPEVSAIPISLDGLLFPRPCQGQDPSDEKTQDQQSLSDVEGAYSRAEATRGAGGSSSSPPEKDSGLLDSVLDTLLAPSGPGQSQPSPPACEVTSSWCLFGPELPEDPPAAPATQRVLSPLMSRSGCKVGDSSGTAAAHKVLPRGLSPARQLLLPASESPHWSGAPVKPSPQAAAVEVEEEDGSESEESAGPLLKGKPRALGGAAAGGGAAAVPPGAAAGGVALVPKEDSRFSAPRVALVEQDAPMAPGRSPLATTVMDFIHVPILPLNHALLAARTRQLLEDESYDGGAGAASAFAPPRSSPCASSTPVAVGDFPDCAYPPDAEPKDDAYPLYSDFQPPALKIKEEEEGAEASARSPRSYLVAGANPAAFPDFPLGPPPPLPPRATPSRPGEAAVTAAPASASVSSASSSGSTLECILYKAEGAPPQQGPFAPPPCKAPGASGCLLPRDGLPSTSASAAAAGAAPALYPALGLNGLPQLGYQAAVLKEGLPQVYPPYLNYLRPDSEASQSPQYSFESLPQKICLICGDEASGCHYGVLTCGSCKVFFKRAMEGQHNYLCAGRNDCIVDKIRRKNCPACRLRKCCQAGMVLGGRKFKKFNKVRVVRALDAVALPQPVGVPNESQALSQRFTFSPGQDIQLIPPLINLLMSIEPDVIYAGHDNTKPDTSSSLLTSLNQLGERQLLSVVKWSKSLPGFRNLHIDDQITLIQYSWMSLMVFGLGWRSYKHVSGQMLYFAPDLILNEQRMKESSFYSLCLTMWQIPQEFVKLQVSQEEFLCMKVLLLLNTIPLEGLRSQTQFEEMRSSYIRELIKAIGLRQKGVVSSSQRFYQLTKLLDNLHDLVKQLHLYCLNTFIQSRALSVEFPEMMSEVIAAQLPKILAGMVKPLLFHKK
Sequence of Cytochrome P450 2D6 (Homo sapiens) (P10635 whole entry, looked up): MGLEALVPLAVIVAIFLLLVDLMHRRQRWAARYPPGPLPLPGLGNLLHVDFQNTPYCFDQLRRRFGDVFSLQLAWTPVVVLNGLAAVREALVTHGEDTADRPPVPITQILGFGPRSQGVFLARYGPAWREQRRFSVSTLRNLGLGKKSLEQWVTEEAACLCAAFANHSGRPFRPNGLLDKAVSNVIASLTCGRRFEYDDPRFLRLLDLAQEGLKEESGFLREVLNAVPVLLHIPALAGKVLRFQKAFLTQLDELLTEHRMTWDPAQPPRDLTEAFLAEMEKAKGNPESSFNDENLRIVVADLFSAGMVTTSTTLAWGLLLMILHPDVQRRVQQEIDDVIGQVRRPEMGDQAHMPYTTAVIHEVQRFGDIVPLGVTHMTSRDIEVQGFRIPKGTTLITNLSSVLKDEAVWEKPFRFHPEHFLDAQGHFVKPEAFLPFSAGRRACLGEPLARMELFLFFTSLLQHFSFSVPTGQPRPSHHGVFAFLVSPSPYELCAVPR
Sequence of Thyrotropin-releasing hormone receptor (Homo sapiens) (P34981 whole entry, looked up): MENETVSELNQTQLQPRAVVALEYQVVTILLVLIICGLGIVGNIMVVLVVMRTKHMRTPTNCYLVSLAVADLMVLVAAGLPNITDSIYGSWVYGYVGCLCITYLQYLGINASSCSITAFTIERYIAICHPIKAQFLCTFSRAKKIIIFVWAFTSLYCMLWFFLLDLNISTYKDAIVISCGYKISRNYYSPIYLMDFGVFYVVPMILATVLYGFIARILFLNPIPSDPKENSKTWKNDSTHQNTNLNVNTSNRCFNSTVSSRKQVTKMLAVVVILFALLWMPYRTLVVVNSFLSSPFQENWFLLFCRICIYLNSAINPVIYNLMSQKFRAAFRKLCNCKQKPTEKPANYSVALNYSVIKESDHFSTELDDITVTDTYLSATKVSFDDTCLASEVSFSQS
Sequence of Cytochrome P450 2C19 (Homo sapiens) (P33261 whole entry, looked up): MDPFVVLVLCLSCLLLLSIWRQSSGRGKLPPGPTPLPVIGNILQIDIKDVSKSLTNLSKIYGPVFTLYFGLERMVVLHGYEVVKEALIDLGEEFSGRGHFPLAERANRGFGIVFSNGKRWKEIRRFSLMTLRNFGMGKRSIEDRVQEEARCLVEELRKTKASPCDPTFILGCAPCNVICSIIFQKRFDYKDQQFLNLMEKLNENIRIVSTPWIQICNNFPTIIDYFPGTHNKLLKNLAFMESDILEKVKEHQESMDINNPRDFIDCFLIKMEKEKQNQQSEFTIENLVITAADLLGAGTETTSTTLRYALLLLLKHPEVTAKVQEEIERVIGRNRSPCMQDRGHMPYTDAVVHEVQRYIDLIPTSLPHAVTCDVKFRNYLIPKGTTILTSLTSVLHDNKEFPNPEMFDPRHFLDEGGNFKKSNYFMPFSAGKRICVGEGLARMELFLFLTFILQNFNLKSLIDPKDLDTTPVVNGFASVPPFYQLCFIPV
Sequence of Nuclear receptor subfamily 1 group I member 2 (Rattus norvegicus) (Q9R1A7 whole entry, looked up): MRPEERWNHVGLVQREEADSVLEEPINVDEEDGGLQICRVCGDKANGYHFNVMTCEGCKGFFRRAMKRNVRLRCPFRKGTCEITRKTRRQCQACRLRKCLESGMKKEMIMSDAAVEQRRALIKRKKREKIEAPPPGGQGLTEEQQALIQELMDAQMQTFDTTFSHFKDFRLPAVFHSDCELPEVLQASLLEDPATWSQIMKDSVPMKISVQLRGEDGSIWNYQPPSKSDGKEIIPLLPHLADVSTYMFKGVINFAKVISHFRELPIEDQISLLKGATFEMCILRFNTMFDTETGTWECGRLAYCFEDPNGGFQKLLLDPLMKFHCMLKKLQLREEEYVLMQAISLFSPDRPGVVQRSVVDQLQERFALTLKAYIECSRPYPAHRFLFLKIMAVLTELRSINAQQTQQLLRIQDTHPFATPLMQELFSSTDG

Cc1ccc(C(C)C)cc2c(C)ccc1-2
active: Potency [14] 10.6 µM | Potency [16] 22.4 µM
inactive: Potency [1] | Potency [2] | Potency [3] | Potency [4] | Potency [5] | Potency [6] | Potency [7] | Potency [8] | Potency [9] | Potency [10] | Potency [11] | Potency [12] | Potency [13] | Potency [15] | Potency [17]

CCCCCCCCCCOC(=O)c1ccccc1C(=O)OCCCCCCCC
inactive: Potency [1] | Potency [2] | Potency [3] | Potency [4] | Potency [5] | Potency [6] | Potency [7] | Potency [8] | Potency [9] | Potency [10] | Potency [11] | Potency [12] | Potency [13] | Potency [14] | Potency [17] | Potency [18]

O=C(/C=C/c1ccc(O)c(O)c1)O[C@@H](C(=O)O)[C@@H](OC(=O)/C=C/c1ccc(O)c(O)c1)C(=O)O
inactive: Potency [1] | Potency [2] | Potency [3] | Potency [4] | Potency [5] | Potency [6] | Potency [7] | Potency [8] | outcome [19] | Potency [10] | Potency [12] | Potency [13] | Potency [14] | Potency [18]
active: Potency [17] 31.7 µM

COc1cc(C)ccc1O
inactive: Potency [1] | Potency [2] | Potency [3] | Potency [4] | Potency [5] | Potency [6] | Potency [7] | Potency [8] | Potency [9] | Potency [10] | Potency [11] | Potency [12] | Potency [14] | Potency [17]
active: Potency [18] 56.4 µM

CC(C)CCCCCOC(=O)CCS
inactive: Potency [1] | Potency [2] | Potency [3] | Potency [4] | Potency [5] | Potency [6] | Potency [7] | Potency [8] | Potency [9] | Potency [10] | Potency [11] | Potency [12] | Potency [13] | Potency [14] | Potency [17]

OC[C@H]1O[C@H](O[C@H]2O[C@H](CO)[C@@H](O)[C@H](O)[C@H]2O)[C@H](O)[C@@H](O)[C@@H]1O
inactive: Potency [1] | Potency [2] | Potency [3] | Potency [4] | Potency [5] | Potency [6] | Potency [7] | Potency [8] | outcome [19] | Potency [9] | Potency [10] | Potency [11] | Potency [12] | Potency [13] | Potency [14] | Potency [18]

Nc1nc(N)nc(-c2cc(Cl)ccc2Cl)n1
inactive: Potency [1] | Potency [2] | Potency [3] | Potency [4] | Potency [5] | Potency [6] | Potency [7] | Potency [8] | Potency [9] | Potency [10] | Potency [11] | Potency [12] | Potency [13] | Potency [14] | max activation [20] -2.66% | Potency [15] | Potency [16] | Potency [17] | Potency [18]

C=CC(=O)OCCOC(=O)C=C
inactive: Potency [1] | Potency [2] | Potency [3] | Potency [4] | Potency [5] | Potency [6] | Potency [7] | Potency [8] | outcome [19] | Potency [9] | Potency [10] | Potency [12] | Potency [13] | Potency [14] | Potency [17] | Potency [18]

CC[C@H](C)COC(=O)/C=C/c1ccc(N=Cc2ccc(OC)cc2)cc1
active: Potency [2] 30.6 µM | Potency [11] 61 µM | Potency [14] 30.6 µM | Potency [17] 70.9 µM | Potency [18] 0.893 µM
inactive: Potency [1] | Potency [3] | Potency [4] | Potency [5] | Potency [6] | Potency [7] | Potency [9] | Potency [10] | Potency [12] | Potency [13]

O=C1c2ccccc2C(=O)N1SC1CCCCC1
inactive: Potency [1] | Potency [2] | Potency [3] | Potency [4] | Potency [5] | Potency [6] | Potency [7] | outcome [19] | Potency [9] | Potency [10] | Potency [12] | Potency [13] | Potency [14]
30.1 µM (active) and inactive: Potency [8]
active: Potency [11] 54.4 µM and 43.3 µM | Potency [18] 25.2 µM and 39.9 µM

NC[C@H]1O[C@H](O[C@H]2[C@H](O[C@@H]3O[C@H](CO)[C@@H](O)[C@H]3O)C(O)[C@H](N)C[C@@H]2N)[C@H](N)[C@@H](O)[C@@H]1O (stereo not given in full)
inactive: activation [1] 14.9% [at 8.39 µM] | activity change, negative = inhibition [2] 0.98% [at 8.39 µM] | activity change, negative = cytotoxicity [3] 12.4% [at 8.39 µM] | activity change, negative = cytotoxicity [4] 9.53% [at 8.39 µM] | viability change, negative = cytotoxic [5] -16.4% [at 6.97 µM] | activity change, negative = cytotoxicity [6] 21.1% [at 6.97 µM] | activation [7] 6.05% [at 6.97 µM] | activity, negative = inhibition [8] 3.15% [at 4.65 µM] | activation [19] -0.179% [at 5.23 µM] | activity change, negative = cytotoxicity [9] 22.9% [at 8.39 µM] | caspase activation [10] -1.04% [at 8.39 µM] | activity change, negative = cytotoxicity [11] 6.09% [at 8.39 µM] | caspase-3/7 activation [12] -0.0652% [at 8.39 µM] | activity change, negative = cytotoxicity [13] 8% [at 8.39 µM] | max activation [20] 3.62% | activity change, negative = inhibition [17] -0.538% [at 10.5 µM]

Sc1nc2ccccc2s1
active: Potency [14] 54.5 µM | Potency [18] 7.96 µM
inactive: Potency [1] | Potency [2] | Potency [3] | Potency [4] | Potency [5] | Potency [6] | Potency [7] | Potency [8] | outcome [19] | Potency [9] | Potency [10] | Potency [13]

CC(=O)CC(=O)Nc1ccc(S(=O)(=O)O)cc1
inactive: Potency [1] | Potency [2] | Potency [3] | Potency [4] | Potency [5] | Potency [6] | Potency [7] | Potency [8] | outcome [19] | Potency [9] | Potency [10] | Potency [11] | Potency [12] | Potency [13] | Potency [17]

C=CCn1c(=O)n(CC=C)c(=O)n(CC=C)c1=O
inactive: Potency [1] | Potency [2] | Potency [3] | Potency [4] | Potency [5] | Potency [6] | Potency [7] | Potency [8] | outcome [19] | Potency [10] | Potency [11] | Potency [12] | Potency [13] | Potency [14]
active: Potency [18] 1.12 µM
